Screening data (PubChem)
An excerpt weighted towards active compounds, which were near 11% of everything screened.
Sm TGR inh: blocks Schistosoma mansoni thioredoxin glutathione reductase | Q962Y6 | purified TGR, DTNB reduction, TNB absorbance 405 nm | Potency, µM (series often up to 114 µM), most hits filed as inhibitors | actives 3% (n = 360,000); note: nearly all actives have a fitted effect of over 60% in size
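TGR 20 nM + NADPH 100 uM (dispensed conc.), cpd preinc 15 min RT; start with NADPH (500 uM addition) then DTNB (15 mM addition). Kinetic TNB absorbance, 405 nm filter. Four-parameter Hill fit across titration.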
AMA1-RON2 inh: disrupts binding of P. falciparum AMA1 to RON2; AlphaScreen AMA1-biotinylated RON2 peptide binding; Potency, µM (series often up to 58.2 µM), hits mostly inhibitors; actives 0.2% (n = 360,000); note: nearly all actives have a fitted effect of over 45% in size
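AMA1 (3D7) with his tag at 25 nM final met compounds first, then biotinylated RON2 peptide at 25 nM; detection used donor plus acceptor beads, 10 µg/mL apiece, read by AlphaScreen after 30 min at room temperature.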
Pf growth 96h: inhibits malaria parasite growth, 96 h; actives 6.9% (n = 320,000); P. falciparum luciferase reporter growth, 96 h; Potency, µM (titrated, usually from 28.7 µM), actives largely listed as inhibitors
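Parasite growth measured via integrated firefly luciferase reporter in P. falciparum. Infected erythrocytes at 2% hematocrit, 0.05% parasitemia final were treated 96 hours at 37 C under 5% CO2, and luminescence was read.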
NS1 inh: inhibitors of influenza NS1 protein function; Potency, µM (doses to about 46.1 µM); actives 0.4% (n = 270,000); AID 2326; calls by dose curve; note: actives are rising curves; nearly all actives have a fitted effect of over 50% in size
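Recovery from NS1-induced slow growth read by OD600 in budding yeast switched to galactose assay medium (pH 6.0, -URA) at 1:100 dilution. Compound 23 nl per well; the matching strain lacking NS1 serves as control.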
Pf growth 48h: inhibits P. falciparum growth in the first generation, 48 h | P. falciparum luciferase growth in erythrocytes, 48 h | Potency, µM (highest dose often 28.7 µM), usual class: inhibitors | actives 5.9% (n = 310,000)
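Luciferase-expressing parasites in RBCs, 2% Hct / 0.1% parasitemia final; RPMI 1640 + 0.5% Albumax; 37 C, 5% CO2, one generation; luminescence read-out, lower signal = inhibition.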
Of the large screens only hits and unclear results are named; the others gave an inactive call. Unless noted, calls come from the whole dose curve; as a rule, active = well fitted curve in the direction sought with a large enough effect; inconclusive = small, poorly fitted or top-dose-only effect, or another doubt; inactive = no such curve, though single readings can be large; an effect the other way counts as inactive or inconclusive.

CCOCCCNC(=O)C(c1ccc(Cl)cc1)N(Cc1cccs1)C(=O)c1ccc(NC(C)=O)cc1 (centres undefined)	none (no result: AMA1-RON2 inh, Pf growth 96h, NS1 inh, Pf growth 48h)
O=[N+]([O-])c1ccc(C2CCCC/C2=N/OCc2ccccc2F)c([N+](=O)[O-])c1 (centres undefined)	AMA1-RON2 inh inconclusive, Pf growth 96h inconclusive, Pf growth 48h inconclusive
Cc1cc(C)c(S(=O)(=O)Nc2cccc(-c3cn4ccccc4n3)c2)c(C)c1	none (no result: AMA1-RON2 inh, Pf growth 96h, NS1 inh, Pf growth 48h)
CCN(Cc1ccccc1)S(=O)(=O)c1c[nH]c(C(=O)OC)c1	none
COc1ccc(NC(=O)C(Cc2c[nH]c3ccccc23)NC(=O)OC(C)(C)C)cc1 (centres undefined)	none (no result: AMA1-RON2 inh, Pf growth 96h, NS1 inh, Pf growth 48h)
Cc1ccc(C(C(=O)NC2CCCC2)N(Cc2ccc3c(c2)OCO3)C(=O)c2snc(C(N)=O)c2N)cc1 (centres undefined)	Pf growth 96h 8.28µM, Pf growth 48h 7.38µM
CC(C)NC(=O)C1(O)c2ccccc2NC(=O)N1c1ccc(Cl)c(Cl)c1 (centres undefined)	Pf growth 96h 10µM
Cc1ccc(S(=O)(=O)N2CCCN(C(=O)OC(C)(C)C)CC2)cc1	none
CCn1ccnc1CN1CCc2c([nH]c3ccccc23)C1C(C)(C)C (centres undefined)	Pf growth 48h 4.7µM
Cc1ccc(S(=O)(=O)CCC(=O)OCC(=O)N(Cc2ccccc2)C(C)C)cc1	none (no result: NS1 inh)
CCN(CC)C(=O)c1nc[nH]c1C(=O)N1CCN(c2ccccc2)CC1	none (no result: NS1 inh)
COc1ccc(C(C)(C)C)cc1NC(=O)C1=CC=CN2CCS(=O)(=O)N=C12	none (no result: Sm TGR inh, Pf growth 96h, NS1 inh, Pf growth 48h)
CCCc1cc(C(=O)NCc2ccco2)no1	Sm TGR inh inconclusive, Pf growth 96h 13µM (no result: Pf growth 48h)
FC(F)(F)c1cc(-c2ccccc2)nc(NCc2cccnc2)n1	Pf growth 96h inconclusive, Pf growth 48h 3.7µM
C/C=C(\C)C(=O)Nc1cccc(C2=NOC3(C2)C[C@H](C(N)=O)N(C(=O)C(c2ccccc2)c2ccccc2)C3)c1 (some centres undefined)	Pf growth 96h 11.7µM, Pf growth 48h 9.28µM
O=C(Cn1cnc2sc(-c3ccccc3)cc2c1=O)NCc1ccco1	Sm TGR inh 13µM, NS1 inh inconclusive (no result: Pf growth 96h)
O=C(O)CSC1CC(=O)N(c2ccc(Cl)c(Cl)c2)C1=O (centres undefined)	Sm TGR inh 17.8µM, Pf growth 96h inconclusive
COc1ccc2nc(C)cc(N/N=C/c3ccccc3)c2c1	Pf growth 96h 0.15µM, Pf growth 48h 0.15µM (no result: NS1 inh)
NS(=O)(=O)c1ccc(NC(=O)COC(=O)c2ccc([N+](=O)[O-])s2)cc1	Sm TGR inh 25.1µM
O=C(NCCCCCCNC(=O)c1ccccc1O)c1ccccc1O	Pf growth 96h inconclusive, Pf growth 48h 8.3µM
CC(C)(C)C(=O)Cn1c(=O)n(CCCCCC(=O)NCc2ccc3c(c2)OCO3)c(=O)c2sccc21	none (no result: AMA1-RON2 inh, Pf growth 96h, NS1 inh, Pf growth 48h)
Oc1sc(C=Nc2ccc(F)cc2)c2ccccc12	Pf growth 96h 3.3µM, Pf growth 48h 4.7µM
O=C(CSCc1ccccc1)N1CCN(S(=O)(=O)c2cccc(F)c2)CC1	none (no result: NS1 inh)
CCCN(CC(=O)Nc1ccccc1OC)C(=O)c1cc(-c2cccs2)nn1-c1ccccc1	Pf growth 96h inconclusive, Pf growth 48h inconclusive (no result: NS1 inh)
COc1ccc(-c2nnc3ccc(SCC(=O)Nc4nc5ccccc5s4)nn23)cc1OC	Pf growth 96h inconclusive, Pf growth 48h 8.28µM
O=C(O)Cc1nc(-c2cccnc2)sc1-c1ccc(Br)cc1	Sm TGR inh 11.2µM, Pf growth 96h inconclusive, Pf growth 48h inconclusive
COc1cccc(/C=N/NC(=O)c2[nH]c(C)c(C(=O)N/N=C/c3cccc(OC)c3O)c2C)c1O	Pf growth 48h 9.3µM (no result: Pf growth 96h)
CC(=O)Nc1sc(N/N=C/c2ccccc2F)nc1-c1ccc(C)cc1	Sm TGR inh 32µM, Pf growth 96h inconclusive, Pf growth 48h 8.3µM
COCCCNC(=S)N1CCC(NC(=O)Nc2ccc(C)cc2)CC1	none
COc1ccc(NS(=O)(=O)c2ccc(C(=O)N(C)Cc3ccc(C)o3)cc2)cc1	none (no result: Sm TGR inh, Pf growth 96h, NS1 inh, Pf growth 48h)
COc1ccc(NC(=O)CSc2ccc(-c3ccco3)nn2)cc1	Sm TGR inh 14µM
CN(C)C1=NC(=O)/C(=C/c2ccc(-c3ccc(S(N)(=O)=O)cc3)o2)S1	Sm TGR inh 32µM (no result: AMA1-RON2 inh)
C#CC[N+](C)(C)CCCCCCCCC	Pf growth 96h inconclusive, Pf growth 48h 3.7µM
Cc1ccc(CC(=O)Nc2cccc(C(=O)Nc3c(C)n(C)n(-c4ccccc4)c3=O)c2)cc1C	none (no result: Sm TGR inh, Pf growth 96h, NS1 inh, Pf growth 48h)
Nc1c2c3c(sc2nc(=O)n1N)CCCC3	Pf growth 96h 6.57µM
COc1ccccc1OCc1nnc(-c2ccccc2)o1	none (no result: AMA1-RON2 inh, Pf growth 96h, NS1 inh, Pf growth 48h)
COc1ccc(NC(=S)NC(=O)Cc2ccccc2)c(OC)c1	Sm TGR inh 10µM
CCCCN(C)CCNC(=O)c1ccc(Cn2c(=S)[nH]c3ccc(Br)cc3c2=O)cc1	Sm TGR inh inconclusive, Pf growth 96h 10µM, Pf growth 48h inconclusive (no result: NS1 inh)
COc1ccc(CNC(=O)c2c(C)nc3ccccn23)cc1	Pf growth 96h inconclusive
